Laboratory results: PubChem BioAssay (NCI)
The panel holds about 83,000 compounds, 20% with a hit somewhere; the sample as a whole holds those more often.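 Interpretation: 100, growth as untreated; towards 0, rising growth inhibition; 0, no net growth; 0 to -100, cell death. Compounds scoring below 10 were considered active.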 Values without a mark were called inactive. The source made the active and inactive calls.

Tested on: MDA-MB-468 breast
Test: NCI-60 one-dose screen, 48 h (100 = growth as untreated, 0 = no growth, -100 = all killed)
Details: 10 µM unless noted

**Q.** How did the growth turn out when `O=C(Nc1nc2cc(C(=O)N3CCN(C(c4ccccc4)c4ccccc4)CC3)ccc2o1)c1ccc(NC2CCCCC2)c([N+](=O)[O-])c1` was run?
**A.** 75.2%

**Q.** `O=C(CSc1nc2ccccc2[nH]1)Nc1ccc(-c2nc3ccccc3s2)c(Cl)c1` was tested. Which growth did it give?
**A.** 26.5%

**Q.** For `O=C1CC[C@@H](C(=O)N[C@H]2CSSC[C@@H](C(=O)NCCc3ccccc3)NC(=O)[C@H](Cc3ccccc3)NC(=O)[C@@H]3CCCN3C(=O)[C@@H]3CCCN3C2=O)N1`, which growth is on record?
**A.** 90.2%

**Q.** With `CCOC(=O)c1[nH]c(C#N)c(C(=O)OCC)c1C` as the compound, how does the growth read?
**A.** 105%

**Q.** `Nc1cc(-c2ccc(Cl)cc2)nn1-c1nc2ccccc2nc1Cc1ccccc1` was tested. Which growth did it give?
**A.** 75.7%

**Q.** `Oc1ccccc1/C=N/NC(=S)NC1CC2C=CC1C2` (stereo not given) was tested. Which growth did it give?
**A.** 73.1%

**Q.** `Nc1ncc(-c2ccc(C(F)(F)F)cc2)c(NC2CCCCCC2)n1` was tested. Which growth did it give?
**A.** -3.25% (active)

**Q.** With `COc1cc(C2C=C(c3ccc(Cl)cc3)N=C3SC(C)=CN32)cc(OC)c1OC` (stereo not given) as the compound, how does the growth read?
**A.** 80.2%

**Q.** `COc1ccc(-c2nc(-c3nc4cc(Cl)c(Cl)cc4[nH]3)c3ccccn23)cc1` was tested. Which growth did it give?
**A.** 66.6%

**Q.** Which growth does the source give for `CC1=C2C(=C[C@@](C)(CO)[C@@H]2OC(=O)N(C)CCN(C)C(=O)OC(C)(C)C)C(=O)[C@](C)(O)C12CC2` here?
**A.** -10.1% (active)

**Q.** With `NC(=Nc1ccccc1)SCCCSC(N)=Nc1ccccc1` as the compound, how does the growth read?
**A.** 85.8%

**Q.** `Cc1ccc([C@H]2c3[nH]c4ccccc4c3C[C@H]3C(=O)N(CCCCCCC(=O)NO)CC(=O)N23)s1` was tested. Which growth did it give?
**A.** 37.3%

**Q.** With `CC1(C)CC(=O)C2=C(C1)N(c1ccc(OC(F)(F)F)cc1)C(N)=C(C#N)C2c1ccc(Cl)cc1` (stereo not given) as the compound, how does the growth read?
**A.** 93.1%

**Q.** Which growth does the source give for `Oc1ccc(N=Nc2nccs2)c(O)c1` here?
**A.** 48.5%

**Q.** `COc1cc2c(cc1OC)-c1ccc3cc4c(cc3c1N(CCCN(C)C)C2)OCO4` was tested. Which growth did it give?
**A.** 22.3%

**Q.** How did the growth turn out when `Fc1cc2c(cc1Cl)N(c1ncnc3ccc(-c4ccc5n[nH]nc5c4)cc13)CC2` was run?
**A.** 40.2%

**Q.** For `Nc1n[nH]c2cccc(C#Cc3cccc(C(=O)Nc4cc(C(F)(F)F)cc(C(F)(F)F)c4)c3)c12`, which growth is on record?
**A.** 87.5%

**Q.** With `C[n+]1c(/C=C\C=C\N2CCCCC2)sc2ccccc21` as the compound, how does the growth read?
**A.** -17% (active)

**Q.** For `Cc1cc(-c2ccc(N(C)C)cc2)c2sc(=O)[nH]c2n1`, which growth is on record?
**A.** 80%

**Q.** With `O=Nc1c(-c2c(O)[nH]c3cc(Br)ccc23)[nH]c2ccccc12` as the compound, how does the growth read?
**A.** -34.2% (active)

**Q.** How did the growth turn out when `CCCOC(=O)C1c2cc3c(cc2CC(C)C1C(=O)OCCC)OCO3` (stereo not given) was run?
**A.** 102%

**Q.** `Cc1ccc(Nc2c(C(N)=O)cnc3ccc(-c4csc(N)n4)cc23)cc1` was tested. Which growth did it give?
**A.** 83.9%

**Q.** For `Nc1c(Br)cc(Br)c2c1[nH]c(=O)c1ccccc12`, which growth is on record?
**A.** -20.4% (active)

**Q.** Which growth does the source give for `C=CC(=O)OCCCCCCCC` here?
**A.** 106%

**Q.** How did the growth turn out when `CCN1C(=O)N(CC)C2Nn3c(s/c(=C\c4ccc(Cl)cc4Cl)c3=O)=NC21` (stereo not given) was run?
**A.** 32.1%

**Q.** `COc1ccc(/C=C/C=C\C(=O)c2ccc(-n3ccnc3)cc2)cc1` was tested. Which growth did it give?
**A.** 92.4%

**Q.** How did the growth turn out when `COc1cc(-c2noc(C[C@@H](NC(=O)OCc3ccccc3)C(C)C)n2)cc(OC)c1OC` was run?
**A.** 88.5%

**Q.** For `Cc1cccc(/C=C/C(=O)Nc2ncc(Cc3cccc(C)c3)s2)c1`, which growth is on record?
**A.** -15.3% (active)

**Q.** How did the growth turn out when `O=C1Cc2ccccc2C(=O)O1` was run?
**A.** 112%

**Q.** For `Cc1cccc(C[C@H](NC(=O)Nc2ccc(Cl)cc2F)C(=O)N[C@@H]2C(=O)N3C[C@H](OC(=O)CCN(C)C)C[C@H]3C(=O)N3CCCC[C@H]3C(=O)N[C@@H](C)C(=O)N3C[C@H](C)C[C@H]3C(=O)O[C@H]2C)c1`, which growth is on record?
**A.** 9.39% (active)

**Q.** With `O=C1/C(=C/c2ccc(O)cc2)Cc2ccc(Cl)cc21` as the compound, how does the growth read?
**A.** 65%

**Q.** How did the growth turn out when `COc1cc2oc3cc(=O)cc4oc(-c5ccccc5)cc(c2c2c1CCC(c1ccccc1)O2)c43` (stereo not given) was run?
**A.** 61.8%

**Q.** With `CCOC(=O)n1ccn(C)c1=S` as the compound, how does the growth read?
**A.** 103%

**Q.** `O=C1NC(=O)/C(=C/c2ccc3nccc(-c4ccncc4)c3c2)S1` was tested. Which growth did it give?
**A.** -49.2% (active)

**Q.** Which growth does the source give for `COc1cc2oc3cc(C)oc(=O)c3c2cc1OC` here?
**A.** 91%

**Q.** For `CN(C)c1ccc(/C=C/c2ccnc3ccccc23)cc1`, which growth is on record?
**A.** -9.88% (active)

**Q.** For `Cc1nc2cc(Nc3nc(N4CCCCC4)nc(N4CCOCC4)n3)ccc2n1Cc1ccccc1`, which growth is on record?
**A.** 70.1%

**Q.** For `O=C(NCCCNc1cc(-c2cn(-c3ccccc3)nc2-c2cccc(O)c2)ccn1)c1cccc(O)c1`, which growth is on record?
**A.** 29.3%

**Q.** With `COc1ccc(NC(=O)/N=c2\oc3c(OC)cccc3cc2-c2cc3ccccc3[nH]2)cc1` as the compound, how does the growth read?
**A.** 61.1%

**Q.** Which growth does the source give for `NC(=O)NO` here?
**A.** 109%
